According to PubChem BioAssay (Tox21):
Records with an inconclusive call do not appear. The source made the active and inactive calls. The call rests on the fitted dose curve; in most records, active means well fitted cell-killing curve with a large enough effect in the repeat runs (not every such curve was filed as active); inconclusive means weak or mixed curves, or effect the other way; inactive means no such curve, though single readings can be large or run the other way.

experiment: qHTS assay to identify small molecule antagonists of the farnesoid-X-receptor (FXR) signaling pathway - cell viability counter screen (AID 743221); conditions: FXR-bla HEK293T viability, CellTiter-Glo luminescence, 16 h; series mostly up to 62.6 µM; further: nearly all actives have a fitted effect of over 50% in size
From the text: National Center for Advancing Translational Sciences [NCATS]
NIH Chemical Genomics Center [NCGC]
U.S. Environmental Protection Agency [EPA]
National Institutes of Environmental Health Sciences [NIEHS]
National Toxicology Program [NTP]
U.S. Food and Drug Administration [FDA]
The farnesoid-X-receptor (FXR), a nuclear hormone receptor, is highly expressed in liver, intestine, kidney and adrenal cortex. Natural ligands of FXR are the bile acids (Cholic acid, Chenodeoxy cholic acid etc). FXR is an important regulator of diverse metabolic pathways, including the bile acid homeostasis, lipid and glucose metabolisms. FXR regulates the expression of target genes by binding either as a monomer or as a heterodimer with the retinoid X receptor (RXR). Numerous studies have reported that FXR exerts protective function during cholestasis, diabetes, liver regeneration, and cancer. To identify compounds that inhibit FXR signaling, GeneBLAzer FXR-UAS-bla HEK 293T cell line (Invitrogen, Carlsbad, CA) containing a beta-lactamase reporter gene under the control of a UAS response element was used to screen the Tox21 10K compound library. The cytotoxicity of the Tox21 compound library against the FXR-bla cell line was tested in parallel by measuring the cell viability using CellTiter-Glo assay in the same wells.
Tox21 Assay Protocol Summary:
FXR-bla cells were dispensed at 5000 cells/5uL/well in 1536-well black wall/clear bottom plates using a Multidrop Combi (Thermo Fisher Scientific, Waltham, MA) dispenser. After the assay plates were incubated at 37 C and 5% CO2 for 5 h, 23 nL of compounds dissolved in DMSO, positive controls or DMSO only was transferred to the assay plate by a Pintool station (Kalypsys, San Diego, CA), followed by addition of 1 uL Chenodeoxycholic acid (50 uM, final concentration in the wells). The assay plates were incubated at 37C for 16 h. After 1 uL of LiveBLAzerTM B/G FRET substrate was added using a Bioraptr Flying Reagent Dispenser (FRD) workstation (Beckman Coulter, Indianapolis, IN), the plates were incubated at room temperature for 2 h, and fluorescence intensity was measured by an Envision plate reader (PerkinElmer, Shelton, CT). For cell viability readout that measures cytotoxicity, 4uL/well of CellTiter-Glo reagent was added into the assay plates using a Bioraptr FRD. After 30 min incubation at room temperature, the luminescence intensity in the plates was measured using a ViewLux plate reader (PerkinElmer).

Which outcome does the source give for `O=C(O)c1ccccc1C(=O)O` here?
The outcome was “inactive”.

With `CC(C)OC(=O)COc1ccc(Cl)cc1Cl` as the compound, how does the outcome read?
Its outcome is “inactive”.

With `COCCOC(=O)c1ccccc1C(=O)OCCOC` as the compound, how does the outcome read?
Its outcome is “inactive”.

With `C[Si]1(C)O[Si](C)(C)O[Si](C)(C)O[Si](C)(C)O1` as the compound, how does the outcome read?
Its outcome is “inactive”.

For `CN(C)c1ccc(O)c2c1C[C@H]1C[C@H]3[C@H](N(C)C)C(=O)C(C(N)=O)=C(O)[C@@]3(O)C(=O)C1=C2O`, which outcome is on record?
Its outcome is “inactive”.

Which outcome does the source give for `Clc1ccccn1` here?
The outcome was “inactive”.

With `CC(=O)Oc1ccc(C)cc1` as the compound, how does the outcome read?
Its outcome is “inactive”.

For `CC(C)CC(C)O` (stereo not given), which outcome is on record?
Its outcome is “inactive”.

For `CN(C)c1ccc(Cc2ccc(N(C)C)cc2)cc1`, which outcome is on record?
The outcome was “inactive”.

For `CCCCC(C=O)CC` (stereo not given), which outcome is on record?
The outcome was “inactive”.

With `O=S(=O)(O)c1ccc(N=Nc2c(O)ccc3cc(S(=O)(=O)O)ccc23)cc1` as the compound, how does the outcome read?
The outcome was “inactive”.

For `CCCCCCCC=O`, which outcome is on record?
The outcome was “inactive”.

With `NCCCCCCN` as the compound, how does the outcome read?
Its outcome is “inactive”.

Which outcome does the source give for `O=C1C(c2[nH]c3ccccc3c2O)=Nc2ccccc21` here?
The outcome was “inactive”.

Which outcome does the source give for `CC(=O)OCc1ccco1` here?
The outcome was “inactive”.

For `CCCCCCCCCCN`, which outcome is on record?
The outcome was “inactive”.

Which outcome does the source give for `CC(CCO)CC(C)(C)C` (stereo not given) here?
Its outcome is “inactive”.

For `CC(=O)OCCOC(C)=O`, which outcome is on record?
The outcome was “inactive”.

For `C=CCc1ccc(OC)c(OC)c1`, which outcome is on record?
The outcome was “inactive”.

Which outcome does the source give for `CC1(C)NC(=O)NC1=O` here?
Its outcome is “inactive”.

For `O=C(O)/C=C/C(=O)O`, which outcome is on record?
The outcome was “inactive”.

Which outcome does the source give for `CCOCCOCCOCCO` here?
Its outcome is “inactive”.

For `O=C(O)Cn1c(=O)n(Cc2ccc(Br)cc2F)c(=O)c2ccc(Cl)cc21`, which outcome is on record?
The outcome was “inactive”.

With `O=S(=O)(O)c1ccccc1` as the compound, how does the outcome read?
Its outcome is “inactive”.

With `CCCCOC(=O)c1ccc(N)cc1` as the compound, how does the outcome read?
The outcome was “inactive”.

With `C[C@]12CCC(=O)C=C1CC[C@@H]1[C@@H]2[C@@H](O)C[C@@]2(C)[C@H]1CC[C@]2(O)C(=O)CO` as the compound, how does the outcome read?
The outcome was “inactive”.

Which outcome does the source give for `CCO[Si](CCC#N)(OCC)OCC` here?
The outcome was “inactive”.

Which outcome does the source give for `CCCCCCCCCCCCCCCCO` here?
Its outcome is “inactive”.

For `COc1ccc(CCC(C)=O)cc1`, which outcome is on record?
The outcome was “inactive”.

For `CC1(C)OC[C@@H]2O[C@@]3(C(=O)O)OC(C)(C)O[C@H]3[C@@H]2O1`, which outcome is on record?
Its outcome is “inactive”.

For `C=Cc1ccc(C)cc1`, which outcome is on record?
The outcome was “inactive”.

Which outcome does the source give for `CC(C)(C)c1cc(Cc2cc(C(C)(C)C)c(O)c(C(C)(C)C)c2)cc(C(C)(C)C)c1O` here?
Its outcome is “inactive”.

With `CC(C)OP(=O)(CP(=O)(OC(C)C)OC(C)C)OC(C)C` as the compound, how does the outcome read?
The outcome was “inactive”.

With `N[C@H](Cc1c[nH]c2ccccc12)C(=O)O` as the compound, how does the outcome read?
Its outcome is “inactive”.

For `Cc1ccc(S(=O)(=O)N=C=O)cc1`, which outcome is on record?
The outcome was “inactive”.

For `CC(=O)OC1CC(C)OC(C)O1` (stereo not given), which outcome is on record?
Its outcome is “inactive”.

For `C=CCCCCCCCCC(=O)O`, which outcome is on record?
Its outcome is “inactive”.

Which outcome does the source give for `CCCCCC(=O)O` here?
The outcome was “inactive”.

With `CN1C(=O)CC[C@H]1c1cccnc1` as the compound, how does the outcome read?
The outcome was “inactive”.

For `Cc1ccc(C(C)C)c(O)c1`, which outcome is on record?
Its outcome is “inactive”.
